Measured values as given in PubChem BioAssay (Tox21).
Values without a mark were called inactive. Inconclusive results are not listed. Calls of active or inactive are those of the source. Unless noted, calls come from the whole dose curve; as a rule, active = well fitted cell-killing curve with a large enough effect in the repeat runs; inconclusive = weak or mixed curves, or effect the other way; inactive = flat fitted curve, though single readings scatter.

tested on: not listed separately; test: qHTS assay to identify small molecule agonists of the sonic hedgehog signaling (Shh) pathway (AID 1259368; calls by dose curve;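 note: NIH/3T3-derived 3T3Gli1-Luc cells carrying a stable Gli1-driven firefly luciferase reporter; nearly all actives have a fitted effect of over 15% in size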); settings: NIH/3T3 Gli1-Luc reporter, luciferase, 24 h; series mostly up to 92.4 µM; activity change: at the top concentration
Summary of the method: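 Cells of a mouse NIH/3T3 clone stably expressing luciferase under the Gli1 transcriptional response element are exposed to test chemicals for 24 hr at 37 C. Pathway activation is detected as a rise in luminescence.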
% is set by controls: 0 for no effect and ±100 for the full control effect.

| SMILES | activity change |
| --- | --- |
| NC(=O)Nc1ccc(Cl)c(Cl)c1 | -3.23% |
| CC(=O)Oc1ccc(C(=C2CCCCC2)c2ccc(OC(C)=O)cc2)cc1 | -2.29% [at 42.5 µM, hits give high values] |
| O=C(OCCOCCO)c1ccccc1Nc1cccc(C(F)(F)F)c1 | 1.95% [at 42.5 µM, hits give high values] |
| CCOC(=O)[C@@H](C)Oc1ccc(Oc2nc3ccc(Cl)cc3o2)cc1 | 3.62% |
| CN(C)CCOC1=Cc2ccccc2Sc2ccc(Cl)cc21 | -1.74% [at 42.5 µM, hits give high values] |
| C/C=C/C=C/CCCCCCCO | 3.29% |
| CCCCC/C(=C\c1ccccc1)CO | -0.257% |
| OC(CCCN1CCCCC1)(c1ccccc1)c1ccccc1 | -0.0007% [at 42.5 µM, hits give high values] |
| CCCOc1ccc(S(=O)(=O)N2CCN(CC)CC2)cc1-c1nc2c(CC)n(Cc3ccccn3)nc2c(=O)[nH]1 | -0.694% |
| CC1CC(=O)NN=C1c1ccc(NCC(C)(C)NCC(O)COc2cc(Cl)ccc2C#N)cc1 (stereo not drawn) | 2.54% [at 42.5 µM, hits give high values] |
| O=C(c1ccc(O)cc1)c1ccc(Cl)cc1 | 3.78% |
| CCOC(=N)CC(=O)OCC | -2.01% |
| O=C(Nc1ccc([N+](=O)[O-])cc1)Nc1ccc([N+](=O)[O-])cc1 | 0.428% [at 42.5 µM, hits give high values] |
| NC(=O)N(O)[C@@H]1C=C[C@H](Oc2cccc(Oc3ccc(F)cc3)c2)C1 | 11.7% |
| CNC(=S)NC | -3.1% |
| COc1cc2c(N3CCN(C(=O)Nc4ccc(OC(C)C)cc4)CC3)ncnc2cc1OCCCN1CCCCC1 | -3.53% [at 42.5 µM, hits give high values] |
| CCCC1C(CC)=CC(CC)=CN1c1ccccc1 (stereo not drawn) | 0.642% |
| Cc1ccc(S)cc1 | 0.0353% |
| CCCCCCCC/C=C\CCCCCCCC(=O)OC(CO)CO | 0.2% |
| O=C(CCCN1CCC(O)(c2ccc(Br)cc2)CC1)c1ccc(F)cc1 | -2.74% [at 42.5 µM, hits give high values] |
| CCc1c2c(nc3ccc(OC(=O)N4CCC(N5CCCCC5)CC4)cc13)-c1cc3c(c(=O)n1C2)COC(=O)[C@]3(O)CC | 4.22% [at 42.5 µM, hits give high values] |
| CC1(C)C2=CCCC(C)(C)[C@]23CC[C@H]1C3 | -0.822% |

target: Estrogen receptor beta (Homo sapiens) (UniProt Q92731); test: qHTS assay to identify small molecule agonists of the estrogen receptor beta (ER-beta) signaling pathway (AID 1259377; active = well fitted activation curve with a large enough effect in the signal ratio in the repeat runs, not every such curve was filed as active; the % refers to the signal ratio); settings: ER-beta-UAS-bla HEK293T, beta-lactamase FRET ratio, 16 h; series mostly up to 92.4 µM; activation: at the top concentration
Summary of the method: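 HEK293T ER-beta-UAS-bla; 2% charcoal-stripped FBS; cells pre-incubated 6 hr, compound 16 hr, 37C/5% CO2; LiveBLAzer B/G FRET substrate 2 h RT; fluorescence intensity read.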

Chain of Estrogen receptor beta (Homo sapiens) (Q92731 whole entry, looked up): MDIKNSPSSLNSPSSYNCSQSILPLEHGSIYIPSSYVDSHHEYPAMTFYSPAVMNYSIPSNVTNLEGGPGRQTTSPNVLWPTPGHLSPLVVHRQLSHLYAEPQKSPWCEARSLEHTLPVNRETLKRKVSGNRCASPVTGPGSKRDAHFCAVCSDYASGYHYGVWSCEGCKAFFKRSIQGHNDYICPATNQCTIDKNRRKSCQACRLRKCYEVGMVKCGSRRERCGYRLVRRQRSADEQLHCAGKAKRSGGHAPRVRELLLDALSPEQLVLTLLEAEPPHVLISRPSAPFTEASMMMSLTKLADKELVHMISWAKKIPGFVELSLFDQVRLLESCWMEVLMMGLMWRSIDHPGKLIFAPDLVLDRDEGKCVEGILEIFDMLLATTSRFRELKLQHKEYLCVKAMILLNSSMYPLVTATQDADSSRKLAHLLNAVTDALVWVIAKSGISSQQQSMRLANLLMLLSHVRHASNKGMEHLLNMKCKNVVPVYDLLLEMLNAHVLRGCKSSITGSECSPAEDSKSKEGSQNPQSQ

| SMILES | activation |
| --- | --- |
| Cc1nc2ccccn2c(=O)c1CCN1CCC(C(=O)c2ccc(F)cc2)CC1 | 2.45% [at 42.5 µM] |
| O=C(CCCN1CCN(c2ccc(F)cc2)CC1)NC1c2ccccc2CSc2ccccc21 (stereo not drawn) | -3.13% [at 42.5 µM] |
| O=C(CS)OCCOC(=O)CS | -3.41% |
| C[C@@H]1C[C@H]2[C@@H]3CCC4=CC(=O)C=C[C@]4(C)[C@@]3(F)[C@@H](O)C[C@]2(C)[C@H]1C(=O)CO | 3.68% [at 42.5 µM] |
| C(=C\c1ccccc1)/CN1CCN(C(c2ccccc2)c2ccccc2)CC1 | -4.47% [at 42.5 µM] |
| CCOC(=O)N1CCC(n2c(=O)[nH]c3cc(Cl)ccc32)CC1 | -0.422% [at 42.5 µM] |
| CCCCCCCCCCCC(=O)[O][Sn]([CH2]CCC)([CH2]CCC)[O]C(=O)CCCCCCCCCCC | -5.41% [at 42.5 µM] |
| C[C@]12CCC(=O)C=C1C=C[C@@H]1[C@@H]2CC[C@@]2(C)[C@H]1CC[C@@]21CCC(=O)O1 | -1.56% [at 42.5 µM] |
| N#C/C(=C1/SC[C@@H](c2ccc(Cl)cc2Cl)S1)n1ccnc1 | -2.37% [at 42.5 µM] |
| CC(=O)Oc1ccc(C(=C2CCCCC2)c2ccc(OC(C)=O)cc2)cc1 | -0.838% [at 42.5 µM] |
| CCOC(=O)[C@@H](C)Oc1ccc(Oc2nc3ccc(Cl)cc3o2)cc1 | -5.38% |
| CCCCC/C(=C\c1ccccc1)CO | 1.11% |
| CC1CC(=O)NN=C1c1ccc(NCC(C)(C)NCC(O)COc2cc(Cl)ccc2C#N)cc1 (stereo not drawn) | -0.411% [at 42.5 µM] |
| CCOC(=N)CC(=O)OCC | -2.07% |
| O=C(Nc1ccc([N+](=O)[O-])cc1)Nc1ccc([N+](=O)[O-])cc1 | 0.787% [at 42.5 µM] |
| NC(=O)N(O)[C@@H]1C=C[C@H](Oc2cccc(Oc3ccc(F)cc3)c2)C1 | -0.698% |
| CCCC1C(CC)=CC(CC)=CN1c1ccccc1 (stereo not drawn) | 3.73% |
| Cc1ccc(S)cc1 | -1.13% |
| CCCCCCCC/C=C\CCCCCCCC(=O)OC(CO)CO | 1.68% |
| O=C(CCCN1CCC(O)(c2ccc(Br)cc2)CC1)c1ccc(F)cc1 | -6.85% [at 42.5 µM] |
| CCc1c2c(nc3ccc(OC(=O)N4CCC(N5CCCCC5)CC4)cc13)-c1cc3c(c(=O)n1C2)COC(=O)[C@]3(O)CC | 2.27% [at 42.5 µM] |

target: Estrogen receptor beta (Homo sapiens) (UniProt Q92731); test: qHTS assay to identify small molecule antagonists of the estrogen receptor beta (ER-beta) signaling pathway (AID 1259378; active = well fitted inhibition curve with a large enough effect in the signal ratio in the repeat runs, not every such curve was filed as active; the % refers to the signal ratio; note: potency is the fitted concentration of half-maximal effect); settings: ER-beta-UAS-bla HEK293T, beta-lactamase FRET ratio, 16 h; series mostly up to 92.4 µM; activity, negative = inhibition: at the top concentration
Summary of the method: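 Antagonist mode: compounds added to beta-lactamase reporter HEK293T ER-beta-UAS cells stimulated with E2 (1nM final), 16 hr at 37C. LiveBLAzer B/G FRET substrate, 2 hours room temperature, fluorescence read-out.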

| SMILES | activity, negative = inhibition | Potency |
| --- | --- | --- |
| Cc1nc2ccccn2c(=O)c1CCN1CCC(C(=O)c2ccc(F)cc2)CC1 | 15% [at 42.5 µM] | – |
| COc1ccc(C(=O)c2cccc(O)c2)c(OC)c1 | – | 43.2 µM (active) |
| C[C@@H]1C[C@H]2[C@@H]3CCC4=CC(=O)C=C[C@]4(C)[C@@]3(F)[C@@H](O)C[C@]2(C)[C@H]1C(=O)CO | -13.1% [at 42.5 µM] | – |
| CCCCCCCCCCCC(=O)[O][Sn]([CH2]CCC)([CH2]CCC)[O]C(=O)CCCCCCCCCCC | -18.7% [at 42.5 µM] | – |
| CC(=O)Oc1ccc(C(=C2CCCCC2)c2ccc(OC(C)=O)cc2)cc1 | – | 0.0106 µM (active) |
| CCCCC/C(=C\c1ccccc1)CO | 3.41% | – |
| CC1CC(=O)NN=C1c1ccc(NCC(C)(C)NCC(O)COc2cc(Cl)ccc2C#N)cc1 (stereo not drawn) | 1.67% [at 42.5 µM] | – |
| CCOC(=N)CC(=O)OCC | -5.53% | – |

tested on: not listed separately; test: qHTS assay to identify small molecule agonists of the androgen receptor (AR) signaling pathway in the presence of an antagonist - cell viability counter screen (AID 1259379); settings: MDA-kb2 viability, CellTiter-Fluor, 16 h; series mostly up to 92.4 µM; activity change, negative = cytotoxicity: at the top concentration; note: nearly all actives have a fitted effect of over 25% in size; note: potency is the fitted concentration of half-maximal effect;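 for activity change, negative = cytotoxicity: MDA-kb2 human breast cancer cells carrying an MMTV luciferase reporter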
Summary of the method: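 Cytotoxicity is assessed by CellTiter-Fluor in MDA-kb2 cells carrying an MMTV-driven luciferase reporter. Cells receive 3.0uM nilutamide plus compounds at 15 concentrations and incubate 16 hr at 37C without CO2 before fluorescence reading.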

| SMILES | activity change, negative = cytotoxicity | Potency |
| --- | --- | --- |
| Cc1nc2ccccn2c(=O)c1CCN1CCC(C(=O)c2ccc(F)cc2)CC1 | -6.16% [at 42.5 µM] | – |
| CCCCC(=O)O[C@]1(C(=O)CO)[C@@H](C)C[C@H]2[C@@H]3CCC4=CC(=O)C=C[C@]4(C)[C@@]3(F)[C@@H](O)C[C@@]21C | -0.429% | – |
| COc1ccc(C(=O)c2cccc(O)c2)c(OC)c1 | -1.16% | – |
| O=C(CCCN1CCN(c2ccc(F)cc2)CC1)NC1c2ccccc2CSc2ccccc21 (stereo not drawn) | -1.95% [at 42.5 µM] | – |
| C=CCOC(=O)/C=C\C(=O)OCC=C | -2.01% | – |
| O=C(CS)OCCOC(=O)CS | -3.76% | – |
| C[C@@H]1C[C@H]2[C@@H]3CCC4=CC(=O)C=C[C@]4(C)[C@@]3(F)[C@@H](O)C[C@]2(C)[C@H]1C(=O)CO | -5.63% [at 42.5 µM] | – |
| CCCCCCCCSCCO | 2.19% | – |
| COCc1c(C(C)C)nc(C(C)C)c(/C=C/[C@@H](O)C[C@@H](O)CC(=O)O)c1-c1ccc(F)cc1 | – | inactive |
| C(=C\c1ccccc1)/CN1CCN(C(c2ccccc2)c2ccccc2)CC1 | -8.66% [at 42.5 µM] | – |
| COCCOC(=O)C1=C(C)NC(C)=C(C(=O)OC/C=C/c2ccccc2)C1c1cccc([N+](=O)[O-])c1 (stereo not drawn) | -17% [at 42.5 µM] | – |
| O=C(CCCCCCC(=O)Nc1ccccc1)NO | -3.61% [at 42.5 µM] | – |
| CCOC(=O)N1CCC(n2c(=O)[nH]c3cc(Cl)ccc32)CC1 | – | 29.8 µM (active) |
| Nc1ccc(C(=O)OCCCOC(=O)c2ccc(N)cc2)cc1 | -2.29% | – |
| C[C@]12CCC(=O)C=C1C=C[C@@H]1[C@@H]2CC[C@@]2(C)[C@H]1CC[C@@]21CCC(=O)O1 | -12.2% [at 42.5 µM] | – |
| NC(=O)Nc1ccc(Cl)c(Cl)c1 | 0.0656% | – |

| SMILES | activity change, negative = cytotoxicity | Potency |
| --- | --- | --- |
| CC(=O)Oc1ccc(C(=C2CCCCC2)c2ccc(OC(C)=O)cc2)cc1 | 0.0394% [at 42.5 µM] | – |
| O=C(OCCOCCO)c1ccccc1Nc1cccc(C(F)(F)F)c1 | -2.21% [at 42.5 µM] | – |
| CCOC(=O)[C@@H](C)Oc1ccc(Oc2nc3ccc(Cl)cc3o2)cc1 | -1.76% | – |
| CN(C)CCOC1=Cc2ccccc2Sc2ccc(Cl)cc21 | -11.2% [at 42.5 µM] | – |
| C/C=C/C=C/CCCCCCCO | -3.18% | – |
| CCCCC/C(=C\c1ccccc1)CO | 3.43% | – |
| OC(CCCN1CCCCC1)(c1ccccc1)c1ccccc1 | -6.89% [at 42.5 µM] | – |
| CCCOc1ccc(S(=O)(=O)N2CCN(CC)CC2)cc1-c1nc2c(CC)n(Cc3ccccn3)nc2c(=O)[nH]1 | -2.16% | – |
| CC1CC(=O)NN=C1c1ccc(NCC(C)(C)NCC(O)COc2cc(Cl)ccc2C#N)cc1 (stereo not drawn) | -12.2% [at 42.5 µM] | – |
| CCOC(=N)CC(=O)OCC | -7.44% | – |
| CNC(=S)NC | -7.03% | – |
| CCCC1C(CC)=CC(CC)=CN1c1ccccc1 (stereo not drawn) | – | 48.6 µM (active) |
| Cc1ccc(S)cc1 | 1.11% | – |
| O=C(CCCN1CCC(O)(c2ccc(Br)cc2)CC1)c1ccc(F)cc1 | -1.31% [at 42.5 µM] | – |
| CCc1c2c(nc3ccc(OC(=O)N4CCC(N5CCCCC5)CC4)cc13)-c1cc3c(c(=O)n1C2)COC(=O)[C@]3(O)CC | -10.9% [at 42.5 µM] | – |
| CC1(C)C2=CCCC(C)(C)[C@]23CC[C@H]1C3 | -2.81% | – |
